{"source": "PubChem BioAssay AID1852", "about": "(Sanford-Burnham Center for Chemical Genomics, 2009)", "note": "In all, about 2,500 compounds went through this assay and about 1,100 (44%) were called active.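 How the source made its calls: active means inhibition above 50% at 4 µM in the single-point screen; inactive means inhibition of 50% or less.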 The set was probably picked from earlier hits. The list shows a part of the results.", "data": [{"test": "blockers of TNF-a NF-kB luciferase induction – cell-based, HEK293T NF-kB-Luc, luminescence, selectivity assay for NOD1/NOD2 signaling inhibitor project, primary screen (AID 1852)", "details": "TNF-a induced, 14 h, at 4 µM, hits give high values", "values": [{"compound": "CCc1ccc(S(=O)(=O)Nc2ccc(O)c3ccccc23)cc1", "inhibition": "36.3% (inactive)"}, {"compound": "O=C(NNC1=C(C(=O)C(F)(F)F)CCC1)c1ccccc1O", "inhibition": "15% (inactive)"}, {"compound": "CC(=O)Nc1nc(C)c(-c2csc(Nc3ccc(O)cc3)n2)s1", "inhibition": "58.5% (active)"}, {"compound": "CCn1nc(NS(=O)(=O)c2ccc([N+](=O)[O-])cc2)c2cc3cccc(C)c3nc21", "inhibition": "19.3% (inactive)"}, {"compound": "C=CCn1nc([N+](=O)[O-])nc1Sc1cccc2cccnc12", "inhibition": "95.9% (active)"}, {"compound": "O=c1[nH]c(=O)n(Cc2ccco2)c2c1C(C(F)(F)F)(C(F)(F)F)N=C(c1ccc(F)cc1)N2", "inhibition": "90.9% (active)"}, {"compound": "Cc1c(C(=O)N/N=C/c2ccoc2)cccc1[N+](=O)[O-]", "inhibition": "-12.6% (inactive)"}, {"compound": "Cc1ccc(NC(=O)Cc2cc(C(=O)O)c3ccccc3n2)c(C)c1", "inhibition": "25.2% (inactive)"}, {"compound": "CCOc1ccc(/C=C/C(O)=C2/C(=O)N(C)C3(C)CC2c2ccccc2O3)cc1OC", "note": "(centres undefined)", "inhibition": "51.8% (active)"}, {"compound": "COc1ccc(Cc2nc3ccc(C(=O)N4CCN(C)C(C)C4)cc3o2)cc1OC", "note": "(centres undefined)", "inhibition": "45.4% (inactive)"}, {"compound": "COc1ccc(C(=O)NC2CCCc3c2cnn3-c2ccccc2F)cc1OC", "note": "(centres undefined)", "inhibition": "33.4% (inactive)"}, {"compound": "Cc1cc(C(=O)COc2cccnc2[N+](=O)[O-])c(C)n1Cc1cccs1", "inhibition": "38.6% (inactive)"}, {"compound": "CC(C)NC(=O)c1ccc(Sc2ccccc2)c([N+](=O)[O-])c1", "inhibition": "16.7% (inactive)"}, {"compound": "CC(=O)c1c(C)[nH]c(C(=O)OCC(=O)Nc2sc3c(c2C#N)CCCC3)c1C", "inhibition": "58.6% (active)"}, {"compound": "CCOC(=O)c1sc2ccccc2c1OC(=O)c1ccc(C)cc1", "inhibition": "17.4% (inactive)"}, {"compound": "Cc1nc2sc(C(N)=O)c(N)c2c2c1CCCC2", "inhibition": "92.8% (active)"}, {"compound": "Cc1[nH]n(-c2nc(-c3ccc(Cl)cc3)cs2)c(=O)c1N=Nc1ccc(O)cc1", "inhibition": "48.4% (inactive)"}, {"compound": "O=C(NCCc1ccccc1)C(c1cccs1)N(C(=O)CCl)c1ccc(Cl)cc1", "note": "(centres undefined)", "inhibition": "24.6% (inactive)"}, {"compound": "O=C(N/N=C/c1ccccn1)c1cc([N+](=O)[O-])cc([N+](=O)[O-])c1", "inhibition": "96.4% (active)"}, {"compound": "C/C(=N\\NC(=O)c1nnn(-c2nonc2N)c1CN1CCc2ccccc21)c1ccccc1O", "inhibition": "78.8% (active)"}, {"compound": "COc1cc(/C=C2\\CC(C(C)(C)C)C/C(=C\\c3cc(OC)c(OC)c(OC)c3)C2=O)cc(OC)c1OC", "note": "(centres undefined)", "inhibition": "87.2% (active)"}, {"compound": "O=C1NC(=S)S/C1=C\\c1cc2ccccc2nc1N1CCCCC1", "inhibition": "42% (inactive)"}, {"compound": "Cc1ccc(S(=O)(=O)NC(CC(C)C)C(=O)N2CC(C)OC(C)C2)cc1", "note": "(centres undefined)", "inhibition": "9.2% (inactive)"}, {"compound": "COc1cc(OC)cc(C(=O)Nc2nc(-c3ccccc3)c(-c3ccccc3)o2)c1", "inhibition": "78.7% (active)"}]}]}
